Test [1] concerns Wnt5a (protein binding on small-molecule microarray). The experiment in a line: Wnt5a binders on small-molecule microarray, primary screen, biophysical, 635/667 nm fluorescence (AID 1142).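 Also: fluorescence read at 667 nm with signal to noise per printed feature.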 Particulars: 635 nm fluorescence, higher = more signal.
A short description of test [2]: cell viability in Huh7 cells, primary screen, cytotoxicity control for HCV replication inhibitor project, CellTiter-Glo luminescence, basal, 48 h (AID 1143).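 Also: Huh7 hepatoma cells carrying a hepatitis C replication reporter with no stimulus; test concentration not given here.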 Particulars: Huh7 HCV replicon, higher = more signal, called active from +8 up or from −8 down.
Test [3] is described as follows: P. aeruginosa biofilm formation inhibitors, primary screen, PAO1 strain, BacTiter-Glo luminescence, LB-PBS (AID 1144). Particulars: 12 h, higher = more signal.
Test [4] in a line: CREB reporter modulators without forskolin, primary screen, cell-based, PC12, CRE-LacZ reporter, unstimulated (AID 1145). The conditions noted are these: no forskolin, luminescence, 4.5 h, higher = more signal, called active from +8 up or from −8 down.
The nature of test [5]: CREB reporter modulators under forskolin, primary screen, cell-based, PC12, CRE-LacZ reporter, forskolin-stimulated (AID 1146).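 Also: PC12 cells with 6xCRE LacZ reporter stimulated by forskolin 10 µM; beta-galactosidase reporter signal reflecting CREB driven transcription.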 The conditions noted are these: luminescence, 4.5 h, higher = more signal, called active from +8 up or from −8 down.
The target of test [6] is Streptavidin (Streptomyces avidinii) (UniProt P22629). Put plainly: streptavidin binders on small-molecule microarray, primary screen, artefact control for SMM compound annotation, biophysical, 635/667 nm fluorescence (AID 1147).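 Also: signal reflects streptavidin binding to arrayed compounds as a control protein.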 Particulars: streptavidin binding, higher = more signal.
The nature of test [7]: small-molecule binders of probe aInhba, primary screen, biochemical, small-molecule microarray, 635/667 nm fluorescence (AID 1148).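 Also: score merges 667nm spot fluorescence with signal-to-noise for antibody binding to printed compounds.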 Particulars: higher = more signal.
In test [8] the target is Torsin-1A (Homo sapiens) (UniProt O14656). The experiment in a line: torsin A binders from cell lysate, primary screen, small-molecule microarray, wild-type, 635/667 nm (AID 1149). Particulars: COS7 hTOR1A-WT lysate, 635 nm fluorescence, higher = more signal.
The target is the same in test [9]. Put plainly: small-molecule binders of mutant TOR1A in lysate, primary screen, cell lysate, small-molecule microarray, COS7 lysate, 635/667 nm fluorescence (AID 1150).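 Also: score pools 667 nm emission and signal to noise measuring lysate protein binding.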 The conditions noted are these: COS7 hTOR1A mutant lysate, 635 nm fluorescence, higher = more signal.
The subject of test [10] is Sonic hedgehog protein (Shh). Put plainly: small-molecule binders of Shh protein, primary screen, biochemical, small-molecule microarray, 635/667 nm fluorescence (AID 1151).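 Also: Shh protein binding to compounds spotted on small-molecule microarray slides; score combines spot fluorescence intensity with signal-to-noise across triplicate slides.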 Particulars: small-molecule microarray binding, 635 nm fluorescence; higher = more signal.
Test [11] in a line: E. coli DRC41 culture turbidity changes, primary screen, E. coli filamentation inducer project, strain DRC41, OD650, 48 h (AID 1152).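 Also: E. coli MC1000 strain DRC41 lacking acrAB efflux pump and sulA.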 The conditions noted are these: E. coli DRC41 (acrAB sulA), higher = more signal, called active from +8 up or from −8 down.
Test [12] can be described thus: small-molecule binders of probe aLefty1, primary screen, biochemical, small-molecule microarray, 635/667 nm fluorescence (AID 1153).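 Also: score merges spot fluorescence with signal-to-noise ratio from the scanned slide images.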 Particulars: higher = more signal.
Test [13] is described as follows: PSAC antagonists in infected red cells, primary screen, cell-based, P. falciparum Indochina, OD700, 1 h (AID 1154). Particulars: P. falciparum Indochina infected RBC osmotic lysis, higher = more signal, called active from +8 up or from −8 down.
The nature of test [14]: PSAC antagonists in infected red cells, primary screen, cell-based, P. falciparum Indochina, OD700, 2 h (AID 1155).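 Also: lysis reports solute entry through the parasite surface anion channel PSAC; channel blockers reduce lysis of infected cells.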 The conditions noted are these: P. falciparum Indochina infected erythrocytes, osmotic lysis OD700; higher = more signal, called active from +8 up or from −8 down.
Test [15] is described as follows: osmotic lysis modulators in infected erythrocytes, primary screen, PSAC antagonist project, cell-based, P. falciparum Indochina, OD700, 3 h (AID 1156). Particulars: higher = more signal, called active from +8 up or from −8 down.
A short description of test [16]: PSAC antagonists in infected red cells, primary screen, cell-based, P. falciparum Indochina, OD700, 18 h (AID 1157). Particulars: P. falciparum Indochina infected erythrocytes, osmotic lysis OD700, 18 h; higher = more signal, called active from +8 up or from −8 down.
Test [17] can be described thus: modulators of S6 phosphorylation in cells, primary screen, cell-based, A549, cytoblot, luminescence, serum-stimulated (AID 1158).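 Also: serum-stimulated A549 lung adenocarcinoma cells; signal is phosphorylated S6 detected by cytoblot immunostaining with HRP secondary.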 Particulars: A549 phospho-S6 cytoblot, 5 h, higher = more signal.
In test [18] the target is NADPH oxidase 2 (Homo sapiens) (UniProt P04839). The experiment in a line: NOX2-dependent H2O2 signal modulators, primary screen, NOX inhibitor project, cell-based, HEK293-NOX2, PMA-stimulated, Amplex Red fluorescence (AID 1159). Also: test concentration not given here. The conditions noted are these: 45 min, higher = more signal, called active from +8 up or from −8 down.
Test [19] addresses NADPH oxidase 4 (Homo sapiens) (UniProt Q9NPH5). Put plainly: NOX4-dependent H2O2 signal modulators, primary screen, NOX inhibitor project, cell-based, HEK293-NOX4, tetracycline-induced, Amplex Red fluorescence (AID 1160). Particulars: 45 min, higher = more signal, called active from +8 up or from −8 down.
Test [20] has as its target NADPH oxidase 5 (Homo sapiens) (UniProt Q96PH1). The experiment in a line: NOX5-dependent H2O2 signal modulators, primary screen, NOX inhibitor project, cell-based, HEK293-NOX5, Amplex Red fluorescence (AID 1161). The conditions noted are these: HEK293-NOX5, ionomycin, 45 min, higher = more signal.

Structures are written as SMILES. The source made the active and inactive calls. Unless noted, no rule for the calls is given here.

Chain of Streptavidin (Streptomyces avidinii) (P22629 whole entry, looked up): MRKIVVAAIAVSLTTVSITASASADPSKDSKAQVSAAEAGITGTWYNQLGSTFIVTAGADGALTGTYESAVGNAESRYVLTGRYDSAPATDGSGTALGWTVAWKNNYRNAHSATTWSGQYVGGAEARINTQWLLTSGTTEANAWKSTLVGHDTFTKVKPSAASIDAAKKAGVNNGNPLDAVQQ
Chain of NADPH oxidase 4 (Homo sapiens) (Q9NPH5 whole entry, looked up): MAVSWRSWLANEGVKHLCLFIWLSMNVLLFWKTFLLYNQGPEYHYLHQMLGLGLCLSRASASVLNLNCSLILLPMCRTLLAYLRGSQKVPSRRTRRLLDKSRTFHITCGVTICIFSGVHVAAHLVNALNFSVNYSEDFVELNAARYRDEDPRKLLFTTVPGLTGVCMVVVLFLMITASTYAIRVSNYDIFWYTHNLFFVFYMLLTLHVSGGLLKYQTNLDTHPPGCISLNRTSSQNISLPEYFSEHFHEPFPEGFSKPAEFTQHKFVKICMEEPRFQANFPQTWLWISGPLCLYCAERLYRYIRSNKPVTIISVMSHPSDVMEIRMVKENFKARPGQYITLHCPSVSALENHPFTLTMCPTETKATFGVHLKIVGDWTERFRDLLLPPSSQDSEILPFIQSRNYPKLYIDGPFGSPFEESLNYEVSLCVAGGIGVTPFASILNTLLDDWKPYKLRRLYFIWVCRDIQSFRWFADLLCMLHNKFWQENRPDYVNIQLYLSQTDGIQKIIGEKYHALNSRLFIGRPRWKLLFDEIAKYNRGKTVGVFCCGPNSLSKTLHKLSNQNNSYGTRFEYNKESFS
Chain of Torsin-1A (Homo sapiens) (O14656 whole entry, looked up): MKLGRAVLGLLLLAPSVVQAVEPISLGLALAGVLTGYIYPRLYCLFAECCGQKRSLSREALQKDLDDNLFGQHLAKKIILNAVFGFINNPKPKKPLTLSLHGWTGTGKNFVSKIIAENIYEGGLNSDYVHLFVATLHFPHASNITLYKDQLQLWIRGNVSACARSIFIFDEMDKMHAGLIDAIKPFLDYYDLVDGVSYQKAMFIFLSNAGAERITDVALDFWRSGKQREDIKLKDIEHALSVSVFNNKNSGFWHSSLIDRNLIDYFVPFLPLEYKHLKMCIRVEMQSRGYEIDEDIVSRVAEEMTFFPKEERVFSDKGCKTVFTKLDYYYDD
Chain of NADPH oxidase 2 (Homo sapiens) (P04839 whole entry, looked up): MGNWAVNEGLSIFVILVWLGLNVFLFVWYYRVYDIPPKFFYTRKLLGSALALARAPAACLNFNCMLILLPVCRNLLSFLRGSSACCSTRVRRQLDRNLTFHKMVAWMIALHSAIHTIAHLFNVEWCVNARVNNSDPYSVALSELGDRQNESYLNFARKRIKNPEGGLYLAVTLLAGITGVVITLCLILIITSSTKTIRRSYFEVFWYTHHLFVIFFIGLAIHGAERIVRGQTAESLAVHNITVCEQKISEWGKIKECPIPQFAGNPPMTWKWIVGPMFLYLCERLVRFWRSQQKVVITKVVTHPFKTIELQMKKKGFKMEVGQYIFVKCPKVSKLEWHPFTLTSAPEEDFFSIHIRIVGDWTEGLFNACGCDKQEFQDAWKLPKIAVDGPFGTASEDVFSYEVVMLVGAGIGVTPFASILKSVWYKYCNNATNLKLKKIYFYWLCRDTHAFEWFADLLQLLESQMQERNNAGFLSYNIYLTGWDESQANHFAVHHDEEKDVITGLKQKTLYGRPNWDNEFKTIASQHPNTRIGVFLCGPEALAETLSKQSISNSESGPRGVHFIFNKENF
Chain of NADPH oxidase 5 (Homo sapiens) (Q96PH1 whole entry, looked up): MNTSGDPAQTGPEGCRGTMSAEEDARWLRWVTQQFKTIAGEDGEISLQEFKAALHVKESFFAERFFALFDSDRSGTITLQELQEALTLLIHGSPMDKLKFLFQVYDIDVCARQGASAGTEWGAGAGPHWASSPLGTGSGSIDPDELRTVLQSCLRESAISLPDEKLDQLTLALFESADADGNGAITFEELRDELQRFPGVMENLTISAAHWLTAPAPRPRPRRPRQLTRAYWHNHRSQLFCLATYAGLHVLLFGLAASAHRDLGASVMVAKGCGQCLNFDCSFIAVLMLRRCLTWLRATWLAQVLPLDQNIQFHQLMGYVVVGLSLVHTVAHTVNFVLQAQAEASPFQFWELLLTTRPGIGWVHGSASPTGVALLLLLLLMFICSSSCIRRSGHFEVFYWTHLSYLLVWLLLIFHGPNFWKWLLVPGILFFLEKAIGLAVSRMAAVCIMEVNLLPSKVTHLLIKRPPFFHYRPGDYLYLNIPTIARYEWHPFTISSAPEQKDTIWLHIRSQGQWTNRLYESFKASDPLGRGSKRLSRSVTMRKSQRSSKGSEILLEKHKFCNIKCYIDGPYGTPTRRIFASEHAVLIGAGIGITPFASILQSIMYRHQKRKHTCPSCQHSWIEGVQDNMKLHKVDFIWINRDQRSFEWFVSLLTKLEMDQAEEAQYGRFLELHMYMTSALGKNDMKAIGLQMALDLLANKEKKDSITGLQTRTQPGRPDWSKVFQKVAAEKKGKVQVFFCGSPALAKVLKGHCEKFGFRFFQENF

As to `COCCNC(=O)OCC1CCCC2(CC(OC(=O)NCc3cccc4ccccc34)CC(CCC(=O)N[C@@H](C)C(=O)OC)O2)O1` (stereo not given in full), the composite z-score was 0.278 in test [1]; 0.403 in test [6]; -0.157 in [7]; 0.413 in [8]; 0.41 in test [9]; 0.971 in test [10]. The compound further showed a composite z-score in test [12] of -0.198. The z-score in test [2] was -0.862 (inactive); in [3], -0.496 (inactive); in [4], 0.376 (inactive); in [5] it was 1.47 (inactive); in test [11], 0.434 (inactive); in test [13] it was -1.58 (inactive). The z-score in test [14] is -0.523 (inactive); in [15] it was -1.28 (inactive); in test [16], 0.174 (inactive); in test [17], -0.582; in test [18] it was -0.155 (inactive); in test [19] it was 1.49 (inactive). For the same compound, in test [20], the z-score was found to be 2.08.

As to `C[C@@H]1CC[C@H]2C(=O)N3[C@@H](CC[C@@H](C)[C@@H]3c3ccc(Br)cc3)C(=O)N2[C@H]1c1ccc(Br)cc1`, the composite z-score in test [1] was 0.113; in test [6] it was 0.146; in test [7], -0.0719; in test [8], 1.05; in test [9], 0.626; in test [10] it was 0.233. The composite z-score in test [12] was -0.0099. Further, the z-score in test [2] was -1.1 (inactive); in test [3], 1.21 (inactive); in test [4], 0.198 (inactive); in [5], 0.929 (inactive); in test [11], -1.09 (inactive); in test [13], 4.4 (inactive). The z-score is 1.07 (inactive) in test [14]; 0.121 (inactive) in test [15]; 0.689 (inactive) in test [16]; 0.448 in test [17]; 1.79 (inactive) in test [18]; -1.8 (inactive) in test [19]. This compound also returned a z-score in test [20] of 0.819.

With `O=C1[C@H]2[C@H]3[C@H](O)[C@H](O)CC(=NO[C@@H]4O[C@H](CO)[C@@H](O)[C@H](O)[C@H]4O)[C@H]3CC[C@H]2C(=O)N1C[C@@H]1CCCO1`, the composite z-score is 0.16 in [1]; 0.253 in [6]; -0.159 in [7]; 0.288 in [8]; 0.952 in [9]; -0.167 in test [10]. In test [12], this compound had a composite z-score of -0.0054. The z-score in test [2] is 0.297 (inactive); in [3], 0.261 (inactive); in [4] it was -0.477 (inactive); in test [5], -0.105 (inactive); in test [11], 0.819 (inactive); in test [13], 0.651 (inactive). Moreover, the z-score in [14] was 0.544 (inactive); in [15] it was 0.0197 (inactive); in test [16], 0.353 (inactive); in test [17] it was -0.164; in test [18], -2.4 (inactive); in test [19], 0.513 (inactive). The same compound came in with a z-score in [20] of 0.488.

On to `O=C1C=C[C@@H](O)[C@@H]2[C@@H]3C(=O)N(Cc4ccc5c(c4)OCO5)C(=O)[C@@H]3CC[C@@H]12`, for which the composite z-score was 0.538 in test [1]; 0.283 in test [6]; -0.307 in test [7]; 0.376 in [8]; 0.123 in test [9]; 0.499 in test [10]. The same compound came in with a composite z-score in test [12] of -0.0061. Besides, the z-score in [2] was -0.655 (inactive); in test [3] it was 0.917 (inactive); in [4] it was -0.567 (inactive); in test [5], -0.332 (inactive); in test [11] it was 0.038 (inactive); in test [13] it was 1.26 (inactive). Also, the z-score in test [14] was -0.0262 (inactive); in [15] it was -0.556 (inactive); in test [16], 0.379 (inactive); in test [17], 0.182; in test [18], 1.41 (inactive); in test [19] it was -1.55 (inactive). Besides, in [20], the z-score is -0.372.

In the case of `CC(CCC(=O)OC[C@H]1O[C@H](C#Cc2ccccc2)C=C[C@@H]1Oc1ccc(C)cc1)=NOC(C)CN1CCCc2nc(C)c(C)cc21` (stereo not given in full), the composite z-score in test [1] is 0.0127; in [6], 0.727; in test [7] it was -0.0259; in test [8] it was 0.313; in [9], -0.0361; in test [10] it was 0.298. In [12], the composite z-score came to 0.106. In addition, the z-score in [2] was -0.386 (inactive); in [3], 0.0692 (inactive); in [4] it was 0.336 (inactive); in test [5] it was 0.51 (inactive); in [11], -0.651 (inactive); in [13] it was 5.4 (inactive). Also, the z-score in test [14] is 0.859 (inactive); in test [15] it was 0.785 (inactive); in test [16], 0.735 (inactive); in test [17], -0.624; in test [18], -0.866 (inactive); in test [19], -0.435 (inactive). This compound registered a z-score in test [20] of -0.297.

The values are drawn from PubChem BioAssay.
